The whole screen tested about 4,800 compounds, of which about 410 (8.5%) showed an effect of 50% or more. Shown is part of a subset that was picked to be rich in strong results.
test system: Plasmodium falciparum; test: Confirmatory screen in NF54 pLDH assay, in single point, at 2uM, 72h; assay type: functional, Erythrocyte; conditions: timepoint 72 hour

First: CC(C)(C)OC(=O)Cn1cc(CO)nn1
Second: Cc1n[nH]cc1Nc1ccnc(C(C)(C)C)n1
The “% Inhibition” value of the first is higher: 10% for the first, 7% for the second.

Going from `O=C(C[C@H]1CCOC1)Nc1cc2ccc(Br)cn2n1` to `Cc1cc(Br)ccc1CNC(=O)CN1CCCCC1=O`, the “% Inhibition” value rises from 11% to 13%.

Compared with `COC(=O)c1cc(NC(=O)N2CCO[C@H](C(=O)OC)C2)c(F)cc1F`, `CC(NS(C)(=O)=O)C(=O)N1CCC(F)(c2cc(F)cc(F)c2)C1` (centres undefined) is higher in “% Inhibition” value: 6% for the first, 12% for the second.

Compared with `CC1CN(C(=O)C(C(C)C)N2CC(C)OC(C)C2)CCO1` (centres undefined), `CC(C)OC[C@@H](O)CN1CC(C2CCC2)C1` is lower in “% Inhibition” value: -12% for the first, -19% for the second.

Compared with `COc1ccc(NC(=O)C2=Cc3cc(Cl)cc(OC)c3OC=C2)cc1`, `COc1ccc(C(=O)Nc2ccc3c(c2)C(=O)Nc2cccnc2O3)cc1OC` is higher in “% Inhibition” value: -1% for the first, 26% for the second.

First: CCCN(CCC)CCN1C(=O)[C@@H]2C(C(=O)Nc3cc(Cl)cc(Cl)c3)[C@@H]3C=C[C@]2(O3)C1C(=O)NC1CCCCC1 (some centres undefined)
Second: CCc1cc(=O)[nH]c(-n2nc(C3CC3)cc2NC(=O)C2CCCCC2)n1
The “% Inhibition” value of the first is lower: 50% for the first, 87% for the second.

Compared with `O=c1[nH]cnc2c1nc(N1CCCCC1)n2C1OC(CO)C(O)C1O` (centres undefined), `CCc1cc(C(=O)N2CCCCCC2)c2c(C3CC3)nn(-c3ccc(F)cc3)c2n1` is higher in “% Inhibition” value: 3% for the first, 5% for the second.

Going from `O=C(Cc1nnc2ccc(C(=O)Nc3ccccc3)cn12)Nc1ccc(F)cc1` to `COCc1cc2nn(CC(=O)Nc3ccc(F)cc3)c(=O)n2c(-c2ccccc2)n1`, the “% Inhibition” value falls from 8% to -27%.

First: CCC(CC)C(=O)Nc1cc(C2CC2)nn1-c1nc(-c2ccccc2)cc(=O)[nH]1
Second: O=C(CCCc1ccccc1)Nc1cc(C2CC2)nn1-c1nc(-c2ccccc2)cc(=O)[nH]1
The “% Inhibition” value of the first is higher: 45% for the first, 36% for the second.

Compared with `CN1CCC[C@H](C(=O)Nc2nc(C3CC3)cs2)C1`, `CC1CC(c2ccccc2)CCN1C(=O)c1cc(C2CC2)on1` (centres undefined) is higher in “% Inhibition” value: -2% for the first, 6% for the second.

Compared with `Cc1nn(C)c(NC(=O)c2ccc(C(C)(C)C)cc2)c1C1=CCCCC1`, `Cc1cc(=O)[nH]c(-n2nc(C3CC3)cc2NC(=O)c2ccc(C(C)(C)C)cc2)n1` is higher in “% Inhibition” value: -5% for the first, 52% for the second.

First: CC(C)(C)c1ccc(C(=O)N[C@H]2CCCC[C@@H]2NC(=O)c2ccc(C(C)(C)C)cc2)cc1
Second: CCN(CC)c1ccc(C(=O)Nc2ccc3nc(N4CCCC4)cc(C)c3c2)cc1
The “% Inhibition” value of the first is lower: 2% for the first, 93% for the second.

Compared with `Cc1cc(F)ccc1NC(=O)Cn1nc(C2CC2)c2c(C(F)F)cc(=O)[nH]c21`, `CC(C)c1cc(=O)[nH]c(-n2nc(C3CC3)cc2NC(=O)c2ccc(F)cc2)n1` is higher in “% Inhibition” value: 9% for the first, 89% for the second.

First: Cc1cc(=O)[nH]c(-n2nc(C3CC3)cc2NC(=O)C(c2ccccc2)c2ccccc2)n1
Second: CS(=O)(=O)Nc1nc2ccc(NC(=O)c3cc(-c4ccccc4)nc4ccccc34)cc2s1
The “% Inhibition” value of the first is higher: 87% for the first, 3% for the second.

Compared with `Cc1ccc(C(=O)Nc2c(C(N)=O)sc3nc(C(F)F)cc(C4CC4)c23)cc1`, `Cc1ccc(NC(=O)COC(=O)c2nccc3ccccc23)cc1` is higher in “% Inhibition” value: -9% for the first, 11% for the second.

Going from `CC1CCCCC1NC(=O)CN1CCN(Cc2cccc(Cl)c2)C1=O` (centres undefined) to `O=C(NC1CCCC1)N1CCN(S(=O)(=O)c2cccc(F)c2)CC1`, the “% Inhibition” value rises from -4% to 2%.

Compared with `Cc1cc2ncc(-n3cncn3)c(-c3ccccc3)n2n1`, `Cc1cc(N)nc(Nc2ccc(Nc3ccccc3)cc2)n1` is higher in “% Inhibition” value: 8% for the first, 97% for the second.

Going from `CCc1ccc(CN2CCN(Cc3cccc(Oc4ccccc4)c3)CC2)cc1` to `Clc1cccc(N2CCN(Cc3ccc(OC4CCNCC4)cc3)CC2)c1`, the “% Inhibition” value rises from 8% to 14%.

Going from `CCC1CC(CC(=O)NS(=O)(=O)c2ccnn2C)CCO1` (centres undefined) to `Cc1cc(Br)ccc1CN(C)S(C)(=O)=O`, the “% Inhibition” value falls from 0% to -4%.

First: COc1ccc2cc3n(c2c1)C[C@](C(=O)NC1CCCCCC1)(c1ccccc1)N(Cc1ccccc1Cl)C3=O
Second: COc1cccc(CC(=O)N2CCc3nc(N4CCC(C)CC4)nc(Oc4ccccc4OC)c3C2)c1
The “% Inhibition” value of the first is lower: 13% for the first, 61% for the second.

Going from `CC1(C)CCCc2sc(NC(=O)N[C@H]3CCOC4(CCC4)C3)nc21` to `O=C(N[C@@H]1CC=C(c2ccc(F)cc2)CC1)c1nc2n(n1)CCCN2`, the “% Inhibition” value rises from 1% to 10%.

Going from `CCOc1ccc2sc(NC(=O)Cn3cnc4nc(N5CCCCC5)sc4c3=O)nc2c1` to `CCn1cc(C(=O)Nc2ccc(C(=O)N3CCCCC3)cc2)cn1`, the “% Inhibition” value rises from -1% to 5%.

First: Cn1ccc(C2=Nc3ccccc3NC(=O)C2)n1
Second: Cn1ccc(NC(=O)c2cccc3ccccc23)n1
The “% Inhibition” value of the first is lower: -4% for the first, 4% for the second.

First: O=S(=O)(c1ccc(Cl)cc1)N1CCC(c2cc(-c3cccc(C(F)(F)F)c3)[nH]n2)CC1
Second: O=S(=O)(c1ccc(F)c(Cl)c1)N1CC[C@H](Oc2ccncc2Cl)C1
The “% Inhibition” value of the first is lower: 0% for the first, 89% for the second.

Going from `O=S(=O)(c1ccco1)N1CC[C@H](Oc2ccccc2)C1` to `O=c1cc(-c2ccccc2)n(S(=O)(=O)c2ccccc2)o1`, the “% Inhibition” value falls from 10% to -7%.

First: O=S(=O)(c1ccc(Br)o1)N1CCCC[C@H]1c1ncc[nH]1
Second: Cc1cc(C)n(S(=O)(=O)c2cccc3cccnc23)n1
The “% Inhibition” value of the first is lower: -20% for the first, -10% for the second.

First: CC1CCN(c2nc3c(c(Oc4cccc(F)c4)n2)CN(Cc2ccccn2)CC3)CC1
Second: COc1cccc(Oc2nc(N3CCN(C)CC3)nc3c2CN(C(=O)Nc2ccccc2)CC3)c1
The “% Inhibition” value of the first is higher: 21% for the first, 10% for the second.

Compared with `COc1cc(OC)cc(C(=O)Nc2ccc3nc(N4CCC(C)CC4)cc(C)c3c2)c1`, `COc1ccc(-c2cc(C(=O)NC3CCN(C(C)C)CC3)c3ccccc3n2)cc1OC` is lower in “% Inhibition” value: 40% for the first, -18% for the second.

Compared with `O=C1CN(S(=O)(=O)c2ccc(C(F)(F)F)cc2)C2(CCCCC2)CN1CC1CC1`, `O=C(Nc1ccccc1)C1=NN(CC(=O)N2CCCCC2)C(=O)CC1` is higher in “% Inhibition” value: -14% for the first, -1% for the second.

Compared with `CCOC(=O)c1c(CN2CCOCC2)n(-c2ccc(C)cc2)c2ccc(Oc3nccc(Nc4ccccc4)c3C#N)cc12`, `CCN1CCN(c2cccc(NC(=O)c3ccc4[nH]c5ccccc5c(=O)c4c3)c2)CC1` is higher in “% Inhibition” value: 7% for the first, 100% for the second.

First: COc1ccc(Nc2nc(C(C(F)(F)F)(C(F)(F)F)C(F)(F)F)nc(C(C(F)(F)F)(C(F)(F)F)C(F)(F)F)n2)cc1
Second: Cc1nc(N)nc(C)c1C(=O)Nc1ccc(Nc2ncccn2)cc1
The “% Inhibition” value of the first is lower: 11% for the first, 36% for the second.

Going from `CC(=O)C1(C(C)=O)[C@H](c2ccc(F)cc2)C1(C#N)C#N` to `CC(C)NC(=O)N(C)Cc1ccc(F)cc1`, the “% Inhibition” value rises from -24% to 8%.

Compared with `O=C(CCC1CCCCC1)Nc1ncccn1`, `c1cn(C[C@@H]2CCCN2c2nc(C3CCCC3)ns2)nn1` is higher in “% Inhibition” value: -9% for the first, -8% for the second.

Compared with `O=C(NCCCc1ccccc1)[C@H]1CCCN(c2nc3ccccc3[nH]2)C1`, `c1ccc2[nH]c(Nc3nc4ccccc4s3)nc2c1` is higher in “% Inhibition” value: -4% for the first, 14% for the second.

Going from `CC(C)C1(C)CC(=O)N(C(C(=O)O)c2ccccc2)C1=O` (centres undefined) to `Cc1c(C(=O)NC2CC2)cc(-c2ccccc2)n1C`, the “% Inhibition” value rises from -6% to 6%.

First: c1ccc(Nc2nc(-c3ccccc3)cc(-c3ccccc3)n2)cc1
Second: N#Cc1c(-c2ccccc2)cc(-c2ccccc2)n(C(=O)c2ccc(F)cc2)c1=O
The “% Inhibition” value of the first is lower: 5% for the first, 9% for the second.

Going from `O=C(NC(C1CC1)C1CC1)c1ccsc1` to `CC[C@@H](C(N)=O)N1CCN(Cc2nc(-c3cccs3)no2)CC1`, the “% Inhibition” value rises from -23% to 7%.

First: Cn1c(C(=O)N2CC[C@H](N)C2)ccc1-c1cccc(Br)c1
Second: CCN1CCN(C(=O)c2ccccc2N2CCC(NC(=O)c3cccc(Br)c3)CC2)CC1
The “% Inhibition” value of the first is lower: 11% for the first, 40% for the second.

Going from `Oc1nccc(C(F)(F)C(F)(F)F)n1` to `O=C(Nc1[nH]c(=O)ncc1F)c1cc(F)c(F)cc1Br`, the “% Inhibition” value rises from -3% to 86%.

Going from `CCOc1ccc(-c2cc(NC(=O)c3cc(-c4cccnc4)nc4ccccc34)on2)cc1OCC` to `O=C(Nc1[nH]c(=O)ncc1F)c1cccc2ccccc12`, the “% Inhibition” value falls from 98% to 72%.

Compared with `Cc1ccc(-c2ccc(CN(CC(=O)NCC(=O)O)C(C)C)s2)cc1`, `Cc1cccc(NC(=O)c2cc(C)nc3c2c(C)nn3-c2ccc(F)cc2)c1` is lower in “% Inhibition” value: 13% for the first, 0% for the second.

First: CCn1c(C)c(C)c2cc(C(=O)Nc3cccc(S(=O)(=O)N4CCOCC4)c3)ccc21
Second: CCN1CCN(c2cccc(NC(=O)c3cc(F)cc4c(=O)c5cc(F)ccc5[nH]c34)c2)CC1
The “% Inhibition” value of the first is lower: 4% for the first, 96% for the second.

Compared with `CN(C)Cc1ccc(NC(=O)c2cc(F)cc3c(=O)c4cc(F)ccc4[nH]c23)cc1`, `CC(C)n1nccc1NC(=O)c1c[nH]c2ccc(F)cc2c1=O` is lower in “% Inhibition” value: 95% for the first, -4% for the second.

First: CC(=O)Nc1cccc(C#CCN2CCN(c3ccc(F)cc3)CC2)c1
Second: COc1ccc(-c2cc(C(=O)N[C@H]3CCN(c4ccc(=O)[nH]n4)C3)c(C)n2C)cc1
The “% Inhibition” value of the first is lower: 13% for the first, 58% for the second.

First: N#CCc1ncc(CCN2C(=O)c3ccccc3C2=O)s1
Second: Cn1cc(C(=O)c2nc(-c3ccccc3Cl)no2)cn1
The “% Inhibition” value of the first is higher: 7% for the first, -5% for the second.

Going from `COc1ccc(S(=O)(=O)N(c2onc(C)c2Cl)S(=O)(=O)c2ccc(OC)c(OC)c2)cc1OC` to `COc1ccc(CNC(=N)NS(=O)(=O)c2ccc(OC)c(OC)c2)c(OC)c1`, the “% Inhibition” value rises from 4% to 11%.

Going from `Cc1noc(-c2csc(-c3c[nH]cn3)n2)n1` to `COc1cc(C(=O)Nc2[nH]c(=O)ncc2F)ccc1Cl`, the “% Inhibition” value rises from -1% to 68%.

Compared with `CN(Cc1ccn(C)n1)C(=O)c1cc(S(=O)(=O)N(C)C)c(Cl)cc1Cl`, `O=S(=O)(c1ccc2nncn2c1)N(Cc1cccc(Cl)c1)c1ccccc1` is higher in “% Inhibition” value: 8% for the first, 9% for the second.

Going from `COc1ccc(-c2cc(C(=O)N[C@H]3CCN(c4ccc(=O)n(C)n4)C3)c(C)n2C)cc1` to `O=C(Nc1ccccc1-c1nnc[nH]1)c1ccc(F)c(Cl)c1`, the “% Inhibition” value falls from 41% to 2%.

With `O=C1c2ccccc2C(c2ccc(NC(=O)c3cccc4ccccc34)cc2)(c2ccc(NC(=O)c3cccc4ccccc34)cc2)c2ccccc21` the “% Inhibition” value was 42%.

Reference: ChEMBL document CHEMBL4888484, “Replenishing the malaria drug discovery pipeline: Screening and hit evaluation of the MMV Hit Generation Library 1 (HGL1) against asexual blood stage Plasmodium falciparum ,using a nano luciferase reporter read-out” (2022)
